# Laboratory results from PubChem BioAssay AID2551 (National Center for Advancing Translational Sciences (NCATS), 2010).
# The campaign covered roughly 310,000 compounds. About 17,000 (5.5%) were called active. Not shown: some 11% with an inconclusive outcome. This excerpt belongs to a sample that is enriched for actives. A number with no mark means an inactive call. Calls come from the whole dose curve; as a rule, active = well fitted inhibition curve with a large enough effect; inconclusive = small, poorly fitted or top-dose-only effect, or effect the other way; inactive = no such curve, though single readings can be large or run the other way.
# Biological target: Nuclear receptor ROR-gamma (Mus musculus) (UniProt P51450)
# Experiment: qHTS for inhibitors of ROR gamma transcriptional activity; note: nearly all actives have a fitted effect of over 60% in size
# Settings: Drosophila S2 Gal4-RORgamma UAS-luciferase reporter, 20 h; series mostly up to 53.6 µM; activity change, negative = inhibition: at the top concentration
# In short: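 In this cell-based reporter format, copper sulfate (700 uM final) drives Gal4–ROR gamma fusion expression from a metallothionein promoter in Drosophila Schneider cells; compounds preincubated 1 hr, reporter read after 20 hr at ambient temperature.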
# % is set by controls: 0 for no effect and ±100 for the full control effect; potency is the fitted concentration of half-maximal effect.
# Chain of Nuclear receptor ROR-gamma (Mus musculus) (P51450 whole entry, looked up): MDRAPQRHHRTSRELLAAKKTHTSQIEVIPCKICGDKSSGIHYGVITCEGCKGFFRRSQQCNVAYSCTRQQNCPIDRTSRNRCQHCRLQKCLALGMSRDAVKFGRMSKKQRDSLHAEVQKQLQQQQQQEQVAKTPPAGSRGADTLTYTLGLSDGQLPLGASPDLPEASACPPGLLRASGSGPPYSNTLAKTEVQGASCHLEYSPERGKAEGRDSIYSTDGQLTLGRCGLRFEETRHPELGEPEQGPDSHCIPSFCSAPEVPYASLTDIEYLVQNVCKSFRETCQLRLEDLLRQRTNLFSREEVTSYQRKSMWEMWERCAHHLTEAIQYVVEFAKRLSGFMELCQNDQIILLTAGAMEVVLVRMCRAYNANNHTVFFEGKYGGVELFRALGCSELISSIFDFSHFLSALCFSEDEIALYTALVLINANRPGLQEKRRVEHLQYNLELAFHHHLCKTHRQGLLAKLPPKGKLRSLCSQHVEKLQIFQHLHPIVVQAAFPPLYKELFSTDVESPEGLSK
Compound,Potency,"activity change, negative = inhibition"
CCc1ccc(NC(=O)CS(=O)CC(=O)N2CCN(c3ccccc3F)CC2)cc1 (stereo not drawn),–,-24.2%
CC(C)(C)c1ccc(/C=C/C(=O)NCCCn2ccnc2)cc1,–,9.01%
COc1ccc(NC(=O)Cn2ncn3c(cc4ccccc43)c2=O)c(OC)c1OC,–,5.63%
O=[N+]([O-])c1ccc(N2CCSCC2)cc1O,–,11.6%
CC(=O)Nc1ccc(NC(=O)COc2ccc(-c3ccccc3)cc2)cc1,–,-2.09%
CC(C)[C@@H](C(=O)O)N(Cc1cccc(CN([C@H](C(=O)O)C(C)C)S(C)(=O)=O)c1)S(C)(=O)=O,–,0.567%
CCOC(=O)C1(CCOC)CCN(Cc2ccc(C(=O)OC)cc2)CC1,7.08 µM (active),–
CC(=O)COc1ccc2c(-c3ccccc3)cc(=O)oc2c1,–,-5.52%
O=C1N=C(N2CCc3ccccc3C2)S/C1=C\c1ccc(O)cc1,1.12 µM (active),–
COc1ccc(C(=O)O/N=C(\N)Cc2ccc(Cl)cc2Cl)cc1OC,15.8 µM (active),–
COc1ccc(S(=O)(=O)N2CCC(C(=O)NCCC(=O)NCc3cccc(OC)c3)CC2)cc1,–,24.5%
COc1cccc(CNC(=O)CCN2C(=S)NC(C)(C)CC2C)c1 (stereo not drawn),–,-30.2%
Cc1cc(C(=O)COC(=O)C2CC2)c(C)n1-c1ccc(F)cc1,–,6.95%
Cc1cccc(C(=O)N2CCC(c3nc4ccccc4s3)CC2)c1,–,36.4%
CN(C)CCN(Cc1ccccc1)S(=O)(=O)c1csc(C(N)=O)c1,–,-20.5%
CN1C(=O)CN2CCc3ccccc3C2c2cc(Cl)ccc21 (stereo not drawn),–,15.5%
O=C(CCS(=O)(=O)c1ccccc1)NC1CCCC1,–,3.1%
O=C(c1ccccc1)N1N=C(c2ccccc2O)CC1c1ccc(Br)cc1 (stereo not drawn),–,1.01%
COc1ccc(NC(=O)COc2ccc(C(=O)c3ccc(F)cc3)cc2)cc1S(N)(=O)=O,–,1.06%
CCOc1ccc2nc(Nc3nc4ccc(NC(C)=O)cc4s3)sc2c1,3.16 µM (active),–

Compound,Potency,"activity change, negative = inhibition"
Nc1ccn(C2CC(O)C(CO)O2)c(=O)n1 (stereo not drawn),–,-20.3%
Cc1cc(C)c2c(Cn3ccnc3)cc(=O)oc2c1,–,2%
N#Cc1ccc(CSc2ncccn2)cc1,–,-36.2% [at 1.91 µM]
COc1ccc(-n2c(SCC(=O)OC(C)C)nnc2-c2ccccn2)cc1,–,8.58%
Cc1ccc(C)c(N2CCN(C(=O)CCCCCn3c(=S)[nH]c4ccc(N5CCOCC5)cc4c3=O)CC2)c1,10 µM (active),–
CCCC(=O)N(CCN1CCOCC1)c1nc2ccc(OCC)cc2s1,–,4.81%
COc1ccc(NC(=O)CSc2nc(SC)ns2)c(OC)c1,–,14.7%
CCOc1cc(N2CCOCC2)c(OCC)cc1NC(=O)COc1cccc2cccnc12,–,-34.3%
COc1ccccc1NC(=S)N1CCN(C(c2ccccc2)c2ccccc2)CC1,3.55 µM (active),–
C/C(=N/NC(=O)c1ccc(Br)o1)c1ccc(C)o1,–,-4.16%
CC(=O)N(C)c1ccc(NC(=O)Nc2cccc3ccccc23)cc1,–,-22.6%
Cn1sc(NC(=O)c2ccccc2)nc1=O,–,4.29%
CC1CCN(C(=S)c2cccc(O)c2)CC1,–,-14.6%
COC(=O)c1ccccc1NC(=O)c1cncc(Br)c1,–,-5.09%
COC(=O)Cc1ccc(OCC(=O)Nc2ccc(OC(F)(F)F)cc2)cc1,–,26.2%
CCC(C)c1ccc(NC(=S)NCc2ccccn2)cc1 (stereo not drawn),2.51 µM (active),–
CN(C(=O)COc1ccccc1)c1nnc(-c2ccncc2)s1,–,-43.6%
O=c1[nH]c2ccc(S(=O)(=O)N3CCCC3)cc2[nH]1,–,3.62%
Cc1ccc(N/C=C/C(=O)c2ccccc2)cc1C,0.282 µM (active),–
CCc1ccc(C(=O)COC(=O)c2ccco2)cc1,–,3.72%

Compound,Potency,"activity change, negative = inhibition"
O=C1c2cccc3c([N+](=O)[O-])ccc(c23)C(=O)N1CC1CCCO1 (stereo not drawn),15.8 µM (active),–
CCCCNC(=O)CCn1c(=S)[nH]c2cc3c(cc2c1=O)OCO3,–,-20.7%
Oc1oc(-c2ccccc2Br)nc1/C=N/c1ccccn1,8.91 µM (active),–
Cn1c(CCc2ccccc2)nnc1SCC(N)=O,–,6.86%
Cc1[nH]c(C)c(S(=O)(=O)N2CCC(C)CC2)c1C(=O)N1CCCC1,–,-11.5%
O=C(N[C@@H](Cc1ccccc1)C(=O)OCc1ccccc1)c1nc[nH]c1C(=O)N[C@@H](Cc1ccccc1)C(=O)OCc1ccccc1,10 µM (active),–
O=C(CO/N=C/c1ccccc1OC(F)F)NC1CCCC1,–,-1.76%
CC1CCN(C(=O)CCc2nnc3ccc(NCc4ccco4)nn23)CC1,–,-1.81%
COc1ccccc1CNC(=O)c1ccc(SC)cc1OC,–,42%
COCCNC(=O)CN(Cc1ccco1)C(=O)CCC(=O)Nc1nccs1,–,-1.62%
CCCC(=O)N1CCC(CCC(=O)NC2CC2)CC1,–,-12.6%
Cc1c(C(C)(C)O)[nH]c2ccc(C#N)cc12,inactive,–
Cc1ccc(S(=O)(=O)N2CCOCC2)cc1C(=O)NCc1ccc(F)cc1,–,28.3%
CCOc1ccc2[nH]c3nc(SCC(=O)NC4CCCC4)nnc3c2c1,–,-11.8%
Cc1cc(C)n(-c2cc(Oc3ccccc3)ncn2)n1,–,1.14%
Cc1ccnc(NC(=O)CCNS(=O)(=O)c2ccc(C)c(C)c2)c1,10 µM (active),–
CCS(=O)(=O)N1CCC(N2CCN(c3ccccc3)CC2)CC1,inactive,–
C/C(=N\NC(=S)NCc1ccccc1)C1CCCCC1,0.224 µM (active),–
